Measurements from PubChem BioAssay (NCI).
This is part of a sample that, as a whole, favours compounds with a hit. Of some 83,000 tested, about 20% had one in any assay.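 The endpoint reported here, percent growth, reads 100 for growth as untreated, 0 for no net growth and -100 for all cells dead.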 Values without a mark were called inactive. Active and inactive are the calls of the source. Rule for the calls: active = growth percent below 10; inactive = the rest.

What was measured:
Assay in all cases: NCI-60 one-dose screen, 48 h (100 = growth as untreated, 0 = no growth, -100 = all killed)
Settings in all cases: 10 µM unless noted
[1] = system: SR leukemia
[2] = system: OVCAR-8 ovarian
[3] = system: OVCAR-5 ovarian
[4] = system: OVCAR-4 ovarian
[5] = system: SK-OV-3 ovarian
[6] = system: IGROV1 ovarian
[7] = system: OVCAR-3 ovarian
[8] = system: HS 578T breast
[9] = system: NCI/ADR-RES ovarian
[10] = system: T-47D breast
[11] = system: BT-549 breast
[12] = system: MDA-MB-435 melanoma
[13] = system: SW-620 colon
[14] = system: MCF7 breast
[15] = system: HCT-116 colon
[16] = system: HCC-2998 colon
[17] = system: KM12 colon

SMILES | growth [1] | growth [2] | growth [3] | growth [4] | growth [5] | growth [6] | growth [7] | growth [8] | growth [9] | growth [10] | growth [11] | growth [12] | growth [13] | growth [14] | growth [15] | growth [16] | growth [17]
COc1ccc(OC)c(/C=C2\Oc3cc(OCCCN4CCCC4)ccc3C2=O)c1 | -22.8% (active) | 78.1% | 82.1% | 86.7% | 110% | 84.2% | 91% | 80.8% | 80.3% | 92.6% | 87.9% | 91.2% | 55.9% | 55.7% | 46.1% | 87.3% | 73.6%
OCc1ncc(-c2ccccc2)s1 | 107% | 107% | 92.2% | 97.5% | 99.4% | 113% | 101% |  | 22.1% | 89.8% |  | 108% | 106% | 102% | 89.5% | 79.6% | 103%
COc1ccc(-c2ccc(-c3ccc(-c4ccc(C(=N)N)cc4)s3)s2)cc1OC | 6.75% (active) | 101% | -12.2% (active) | -53.2% (active) |  | 15.7% | -64.9% (active) | 89.6% | 84% | 28.5% | 98.3% | 88.2% | -40.8% (active) | -19.8% (active) | 27.5% | -68.6% (active) | -42.5% (active)
Cc1ccc(S(=O)(=O)NCCCNc2cc(-c3cn(C(C)(C)C)nc3-c3cccc(O)c3)ccn2)cc1 | 40.6% | 71.9% | 78.5% | 56% | 85.7% | 61.7% | 74.6% | 60% | 72.4% | 44.2% |  | 63.1% | 19.1% |  | 52.5% | 50.3% | 39.8%
CC(C)(C)n1cc(-c2ccnc(NCCNS(=O)(=O)c3ccc(F)cc3)c2)c(-c2cccc(O)c2)n1 | 25.5% | 62.4% | 68.6% | 56.2% | 79.3% | 68.9% | 70.5% | 60.3% | 61.7% | 23.7% |  | 64.7% | 11% | 28.5% | 37.3% | 31.2% | 36.1%
CC(=O)Nc1ccc(/C=C/C(=O)c2ccccc2)cc1 | 3.34% (active) | 98.4% | 113% | 106% | 101% | 43% | 57.6% | 81.7% | 103% | 73.9% | 86.2% | 114% | 53.2% |  | 77% | 113% | 46.6%
CC12CCCC(CC(=O)c3[nH]c4ccccc4c31)C2 (configuration not stated) | 15.5% | 31.1% | 34.6% | 60.7% | 53.4% | 24.6% | -26.1% (active) |  | 5.24% (active) | 24.1% |  | -46.9% (active) | 22.2% | 21.1% | 22.7% | 43.5% | 26.7%
Cn1cnc2c(N3CCN(C(=O)OCc4ccc5c(Cl)cc(Cl)c(O)c5n4)CC3)nc(Cl)nc21 | 74.1% | 51.3% | 90.5% | 32.7% | 97.6% | 66% | 66.8% | 75.7% | 35.3% | 61% |  | 67.5% | 85.9% | 73% | 53.1% | 94.1% | 56.9%
CC12CCC3C4(C)COC(c5ccccc5Cl)OC4CCC3(C)C1CC(C1=CCOC1=O)O2 (configuration not stated) | 28% | 65.1% | 91.3% | 31.2% | 94.5% | 82.9% | 64.4% | 76.1% | 63.2% | 31.1% |  | 54.2% | 84.7% | 46.6% | 40.5% | 77.4% | 59.9%
O=S(=O)(NCCCNc1nccc(-n2ccc3cccnc32)n1)c1cccc(C(F)(F)F)c1 | 103% | 105% | 101% | 101% | 112% | 107% | 112% | 100% | 101% | 99.6% |  | 108% | 108% | 103% | 105% | 119% | 98%
O=C(NCc1cn(Cc2cccc(Oc3ccccc3)c2)nn1)c1cccnc1Nc1ccc(F)cc1 | 28.3% | 67.2% | 89.3% | 86.1% | 52.2% | 79.4% | 35.9% | 76.7% | 31.7% | 83.1% | 86.6% | -11.7% (active) | 44.7% | 24% | 32.8% | 62.7% | 34.4%
CC(C)(C)n1cc(-c2ccnc(NCCCNS(=O)(=O)c3ccccc3)c2)c(-c2cccc(O)c2)n1 | 20.9% | 52.4% | 67.7% | 55.9% | 88.6% | 51.1% | 54.1% |  | 56.9% | 23.8% | 47.4% | 54.8% | 14.5% | 25.1% | 36.8% | 18.5% | 26.9%
C=C1CCC2C(C)(CO)C(O)CCC2(C)C1CC(NCc1ccccc1)C1=CCOC1=O (configuration not stated) | 99.8% | 94% | 94.3% | 97.8% | 105% | 102% | 105% | 104% | 95.9% | 97.7% |  | 106% | 97.3% | 89.8% | 99.8% | 108% | 104%
O=S(=O)(NCCCNc1nccc(-n2ccc3cccnc32)n1)c1ccc(Br)cc1 | 112% | 103% | 107% | 99.3% | 113% | 108% | 112% | 103% | 101% | 95.6% |  | 107% | 110% | 110% | 105% | 121% | 98.3%
Cc1ccc(S(=O)(=O)NCCNc2cc(-c3cn(C(C)(C)C)nc3-c3cccc(O)c3)ccn2)cc1 | 51.7% | 79% | 80% | 67.3% | 91.4% | 75.2% | 81.7% | 76.6% | 67% | 45.1% |  |  | 39.7% | 41.6% | 62.1% | 43% | 65.1%
O=C(NCCCNc1nccc(-n2ccc3cccnc32)n1)c1c(F)cccc1F | 99.2% | 107% | 98.9% | 94.9% | 116% | 97.6% | 109% | 103% | 99.4% | 97.1% |  | 105% | 107% | 88.4% | 101% | 104% | 106%
CCc1cnc(=S)n(-c2ccccc2)c1 | 99.6% | 113% | 97.3% | 135% | 105% | 105% | 98.5% | 108% | 98.3% | 112% | 107% |  | 104% | 108% | 93.5% | 86.5% | 109%
CC(=O)OC[C@]12CC[C@H]3[C@@H](C[C@H]4O[C@]45CC=CC(=O)[C@]35C)[C@]1(O)CC[C@@]2(O)[C@@](C)(O)C1CC(C)=C(C)C(=O)O1 (some centres not stated) | 10.4% | 7.69% (active) | -24.1% (active) | 19.8% | -13.1% (active) | -55.1% (active) | -23.7% (active) | -1.18% (active) | 38.9% | -23.2% (active) | -12.2% (active) | -77.4% (active) | -32.1% (active) | -27% (active) | -29.3% (active) | -82.8% (active) | -70.8% (active)
